{"source": "PubChem BioAssay (EPA / NIEHS)", "note": "Active and inactive are the calls of the source. The calls were made as follows: active = hit-call score of the fitted dose curve at least 0.9, where 1 is the maximum; inactive = score below 0.9.", "data": [{"read-out": "Collagen III, COL3A1 (gene 1281)", "assay": "BSK_hDFCGF_CollagenIII: BioMAP Diversity Plus: hDFCGF Assay for Collagen III Biomarker Activity (AID 2283056)", "conditions": "primary human foreskin fibroblasts; actives raise or lower the signal", "in_short": "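Response relative to DMSO, fitted in both directions, reflects ELISA-measured collagen III in human primary skin fibroblasts 24 h after compound addition.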", "values": [{"molecule": "Oc1ccccc1", "outcome": "inactive"}, {"molecule": "COc1cc(C(=O)NC2CCN(C)CC2)ccc1Nc1ncc2c(n1)N(C1CCCC1)CC(F)(F)C(=O)N2C", "AC50": "19 µM (active)"}, {"molecule": "C[C@]12CC[C@@H]3c4ccc(O)cc4CC[C@H]3[C@@H]1CCC2=O", "outcome": "inactive"}, {"molecule": "CN(C)C(=O)C1(N2CCCCC2)CCN(CC[C@@]2(c3ccc(Cl)c(Cl)c3)CN(C(=O)c3ccccc3)CCO2)CC1", "AC50": "25.4 µM (active)"}, {"molecule": "CN(C)c1ccc(C(=C2C=CC(=[N+](C)C)C=C2)c2ccc(N(C)C)cc2)cc1", "AC50": "0.148 µM (active)"}, {"molecule": "O=C(O)Cn1c(=O)n(Cc2ccc(Br)cc2F)c(=O)c2ccc(Cl)cc21", "outcome": "inactive"}, {"molecule": "CCCCCCCCOC(=O)c1cc(O)c(O)c(O)c1", "AC50": "14 µM (active)"}, {"molecule": "O=C(O)c1ccccc1C(=O)OCc1ccccc1", "outcome": "inactive"}, {"molecule": "Cc1ccc2oc(CN(Cc3ccccc3)C(=O)Nc3c(F)cc(F)cc3F)c(-c3ccc(Cl)cc3)c2c1", "outcome": "inactive"}, {"molecule": "Cc1oc2c(NC(=O)c3c(Cl)cccc3Cl)cccc2c1C(C)(C)O", "AC50": "20 µM (active)"}, {"molecule": "c1ccc2n[nH]nc2c1", "outcome": "inactive"}, {"molecule": "CC[C@@H]1C[C@H](N(Cc2cc(C(F)(F)F)cc(C(F)(F)F)c2)C(C)=O)c2cc(C(F)(F)F)ccc2N1C(=O)OC(C)C", "outcome": "inactive"}, {"molecule": "CO[C@H]1/C=C/O[C@@]2(C)Oc3c(C)c(O)c4c(O)c(c(/C=N/N5CCN(C)CC5)c(O)c4c3C2=O)NC(=O)/C(C)=C\\C=C\\[C@H](C)[C@H](O)[C@@H](C)[C@@H](O)[C@@H](C)[C@H](OC(C)=O)[C@@H]1C", "outcome": "inactive"}, {"molecule": "O=C(O)c1ccccc1-n1cc(C(=O)O)c(=O)c2cc(Nc3c(F)cc(F)cc3Cl)c(Cl)cc21", "outcome": "inactive"}, {"molecule": "COc1cccc([C@H](O)C2CCN(CCc3ccc(F)cc3)CC2)c1OC", "outcome": "inactive"}, {"molecule": "CC1(C)NC(=O)N(c2ccc([N+](=O)[O-])c(C(F)(F)F)c2)C1=O", "outcome": "inactive"}, {"molecule": "CC/C(=C(/CC)c1ccc(O)cc1)c1ccc(O)cc1", "AC50": "11.4 µM (active)"}, {"molecule": "CCCCCCCCCCCO", "AC50": "31.6 µM (active)"}, {"molecule": "Cc1cc(F)ccc1-c1cc(N2CC[C@@H](O)[C@H]2CO)ncc1N(C)C(=O)C(C)(C)c1cc(C(F)(F)F)cc(C(F)(F)F)c1", "AC50": "24.1 µM (active)"}, {"molecule": "Cc1cn([C@H]2C[C@H](N=[N+]=[N-])[C@@H](CO)O2)c(=O)[nH]c1=O", "outcome": "inactive"}, {"molecule": "CCCCCCCC[Si](OCC)(OCC)OCC", "AC50": "20 µM (active)"}, {"molecule": "O=C(O)Cc1cc(I)c(Oc2ccc(O)c(I)c2)c(I)c1", "AC50": "8.91 µM (active)"}, {"molecule": "CN1C(=O)CC[C@H]1c1cccnc1", "outcome": "inactive"}, {"molecule": "O=c1c(-c2ccc(O)cc2)coc2cc(O)cc(O)c12", "outcome": "inactive"}, {"molecule": "CCCC(=O)OCCC(C)C", "outcome": "inactive"}, {"molecule": "Cc1occc1C(=O)Nc1ccc(C(=O)N2CCC(F)(F)/C(=C\\C(=O)N3CCC(N4CCCCC4)CC3)c3ccccc32)cc1", "outcome": "inactive"}, {"molecule": "O=C1O[C@H]([C@@H](O)CO)C(O)=C1O", "outcome": "inactive"}, {"molecule": "NC(=O)c1nc(-c2cccc(-c3cc(F)ccc3OCC(F)(F)C(F)(F)F)c2)n[nH]1", "AC50": "17.7 µM (active)"}, {"molecule": "CC(C)(C)c1csc(-c2cc3cc(OCc4ccccc4CC(=O)O)ccc3o2)n1", "AC50": "3.19 µM (active)"}, {"molecule": "O=C(Nc1ccc(Cl)cc1)Nc1ccc(Cl)c(Cl)c1", "AC50": "0.148 µM (active)"}, {"molecule": "CC(C)(O)c1ccc(CNC(=O)c2cccnc2Oc2ccc3nonc3c2)cc1", "outcome": "inactive"}, {"molecule": "c1ccc(C[n+]2cccc3ccccc32)cc1", "outcome": "inactive"}, {"molecule": "O=C=NCCCCCCN=C=O", "outcome": "inactive"}, {"molecule": "CCOC(=O)O[C@H](C)OC(=O)c1ccc2c(c1)cc(C(=O)NC1CCN(C(C)C)CC1)n2Cc1cc(-c2ccc(Cl)s2)on1", "AC50": "4.13 µM (active)"}, {"molecule": "O=c1[nH]sc2ccccc12", "AC50": "20 µM (active)"}, {"molecule": "OC12N=C(c3ccccc3)SC1Cc1cc(Cl)ccc12", "note": "(stereo unspecified)", "outcome": "inactive"}, {"molecule": "Cc1cccc2ccccc12", "outcome": "inactive"}]}, {"read-out": "Epidermal growth factor receptor (EGFR), EGFR (gene 1956)", "assay": "BSK_hDFCGF_EGFR: BioMAP Diversity Plus: hDFCGF Assay for Epidermal growth factor receptor (EGFR) Biomarker Activity (AID 2283057)", "conditions": "primary human foreskin fibroblasts; actives raise or lower the signal", "in_short": "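Measured by ELISA: EGFR levels on primary human foreskin fibroblasts 24 h after chemical treatment, analysed relative to DMSO with bidirectional fitting.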", "values": [{"molecule": "COc1cc(C(=O)NC2CCN(C)CC2)ccc1Nc1ncc2c(n1)N(C1CCCC1)CC(F)(F)C(=O)N2C", "outcome": "inactive"}, {"molecule": "CN(C)C(=O)C1(N2CCCCC2)CCN(CC[C@@]2(c3ccc(Cl)c(Cl)c3)CN(C(=O)c3ccccc3)CCO2)CC1", "AC50": "9.57 µM (active)"}, {"molecule": "O=C(O)Cn1c(=O)n(Cc2ccc(Br)cc2F)c(=O)c2ccc(Cl)cc21", "outcome": "inactive"}, {"molecule": "O=C(OCCCCCCOC(=O)c1ccccc1)c1ccccc1", "outcome": "inactive"}, {"molecule": "c1ccc2n[nH]nc2c1", "outcome": "inactive"}, {"molecule": "O=C(O)c1ccccc1-n1cc(C(=O)O)c(=O)c2cc(Nc3c(F)cc(F)cc3Cl)c(Cl)cc21", "outcome": "inactive"}, {"molecule": "CCCCCCCC[Si](OCC)(OCC)OCC", "outcome": "inactive"}, {"molecule": "O=C(O)Cc1cc(I)c(Oc2ccc(O)c(I)c2)c(I)c1", "outcome": "inactive"}, {"molecule": "CCCC(=O)OCCC(C)C", "outcome": "inactive"}, {"molecule": "Cc1occc1C(=O)Nc1ccc(C(=O)N2CCC(F)(F)/C(=C\\C(=O)N3CCC(N4CCCCC4)CC3)c3ccccc32)cc1", "outcome": "inactive"}, {"molecule": "NC(=O)c1nc(-c2cccc(-c3cc(F)ccc3OCC(F)(F)C(F)(F)F)c2)n[nH]1", "outcome": "inactive"}, {"molecule": "CC(C)(O)c1ccc(CNC(=O)c2cccnc2Oc2ccc3nonc3c2)cc1", "outcome": "inactive"}, {"molecule": "c1ccc(C[n+]2cccc3ccccc32)cc1", "outcome": "inactive"}, {"molecule": "Cc1cccc2ccccc12", "outcome": "inactive"}]}]}
